Source: PubChem BioAssay AID690 (Sanford-Burnham Center for Chemical Genomics, 2007)
Among all 96,000 compounds or so, about 80 (0.08%) were called active. Not all results are given here. Entries with a potency or affinity are not part of this list. A number with no mark means an inactive call. The rule behind the calls is not given here.

The compounds below were run against Alkaline phosphatase, placental type (Homo sapiens) (UniProt P05187) (assay: inhibition of human placental alkaline phosphatase – biochemical, luminescence, HTS (AID 690)). Details: purified PLAP, luminescent substrate; at 20 µM; active compounds read high.
Chain of Alkaline phosphatase, placental type (Homo sapiens) (P05187 whole entry, looked up): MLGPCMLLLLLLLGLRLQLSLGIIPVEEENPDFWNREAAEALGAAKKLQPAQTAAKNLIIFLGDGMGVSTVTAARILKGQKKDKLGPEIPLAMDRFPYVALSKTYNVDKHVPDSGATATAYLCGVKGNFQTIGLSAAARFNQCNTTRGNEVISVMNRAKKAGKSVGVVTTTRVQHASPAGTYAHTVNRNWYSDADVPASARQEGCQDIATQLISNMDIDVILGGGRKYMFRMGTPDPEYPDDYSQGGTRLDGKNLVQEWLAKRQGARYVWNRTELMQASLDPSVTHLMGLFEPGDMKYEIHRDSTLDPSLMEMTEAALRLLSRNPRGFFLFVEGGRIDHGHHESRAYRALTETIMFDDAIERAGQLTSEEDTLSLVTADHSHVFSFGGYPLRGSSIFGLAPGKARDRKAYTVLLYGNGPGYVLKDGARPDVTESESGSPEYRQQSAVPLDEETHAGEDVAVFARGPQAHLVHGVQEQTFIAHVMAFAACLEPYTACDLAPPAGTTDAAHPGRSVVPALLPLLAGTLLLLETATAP

Compound | inhibition [%]
C[n+]1ccc(/C=C/c2ccc(Br)cc2)cc1 | 33.9
CN(C)c1ccc(/C=C/c2cc[n+]([O-])cc2)cc1 | 5.5
CN(C)c1nc(C(=O)NN)nc(N(C)C)n1 | 21.7
CC1=C(/C=C/C(=O)O)C(C)(C)CCC1 | -32.1
O=C(COC(=O)c1ccc(Cl)c(S(=O)(=O)N2CCCC2)c1)NC1CCCC1 | -44.5
N#C/C(=C\c1ccc[nH]1)S(=O)(=O)c1ccccc1 | -3.2
CCn1cc(/C=C(/C#N)S(=O)(=O)c2ccccc2)cn1 | -12.8
Cc1ccc(S(=O)(=O)N[C@@H](CC(C)C)C(=O)NCc2ccco2)cc1 | 18.5
CC1(C)OC(=O)C(=CNc2ccc(F)cc2)C(=O)O1 | 19.1
O=C(Nc1ccc(F)cc1)c1ccccc1CC[N+](=O)[O-] | 8.4
Cc1cc(C)nc(NN2C(=O)/C(=C/c3ccccc3)SC2=S)n1 | 12.4
COc1ccccc1/C=C1\SC(=S)N(Nc2nc(C)cc(C)n2)C1=O | 0.7
Cc1cc(C)n2nc(SCc3cc(=O)oc4cc(C)c(C)cc34)nc2n1 | -31.2
CC1(C)C(=O)Nc2ccccc2N1C(=O)COC(=O)CCSc1ccccc1 | 6.2
COc1ccccc1-n1cnc(N)c1C(=O)c1ccccc1 | 4.4
Cc1ccc(N2CCN(C(=O)c3ccccc3Br)CC2)c(C)c1 | -48.2
CCOC(=O)c1c(-n2c(C)cc(C=O)c2C)sc2c1CCCC2 | -34.6
CCOC(=O)c1c(N2C(=O)Nc3cc(Cl)c(Cl)cc3N2O)sc2c1CCCCC2 | -30.1
CCOC(=O)Nc1sc(C)nc1-c1ccccc1 | 5.8
COC(=O)C1=C(C)N=C2SC(C)C(=O)N2C1c1cccc(F)c1 (centres undefined) | -3.9
CCOc1ccc(OCC)c(NS(=O)(=O)c2cccc3nsnc23)c1 | -1.4
Cn1c(C(=O)NCCN2CCOCC2)cc2sccc21 | 11.3
COC(=O)c1ccc2c(c1)C(C)(C)C(/C=C/c1ccc(OC)c(OC)c1OC)=[N+]2C | -29.3
COC(=O)c1ccc(/C=C/C(=O)c2ccc(OC)cc2)cc1 | 15.1
COC(=O)c1ccc(/C=C/C(=O)c2ccc(OC)c(OC)c2)cc1 | 5.6

Compound | inhibition [%]
COC(=O)c1ccc2nc(C)c(C)nc2c1 | 8.5
O=C(CCCCCN1C(=O)c2ccccc2C1=O)Nc1ccc(S(=O)(=O)N2CCCCC2)cc1 | 8.2
c1ccc(Cc2nn3c(Cn4nnc5ccccc54)nnc3s2)cc1 | 15.9
COc1ccc(CCNC(=O)C2CC(=O)N(C3CCCC3)C2)cc1OC (centres undefined) | -44.7
Cc1cc(=O)n2c(ccc3ccccc32)c1C#N | 8.7
CCC(C)(C)NC(=O)C(c1cccs1)N(CC1CCCO1)C(=O)Cn1nnc2ccccc21 (centres undefined) | -0.8
Cc1cc(C)cc(NC(=O)CSc2nnc(-c3ccccc3)n2N)c1 | -9.3
Nc1c(-c2ccc(Cl)cc2)cnn1-c1cccc([N+](=O)[O-])c1 | 2.9
COc1ccc(C(=O)O/N=C(\C)c2ccccc2)cc1 | 2.4
c1ccc(Nc2ccccn2)cc1 | 4.3
c1ccc(Nc2cc(Nc3ccccc3)[nH]n2)cc1 | 11.7
Cc1cc(-c2ccccc2)n2nc(C)c(C#N)c2n1 | -0.5
C=CCOC(=O)C1=C(C)NC(=O)NC1/C=C/c1ccccc1 (centres undefined) | 16.7
O=C(Cn1ccc2ccccc2c1=O)NCCC(=O)NC1CCN(Cc2ccccc2)CC1 | -48.7
O=C(N1CCOCC1)N1CCC(n2nnc3cc(F)ccc32)CC1 | -19.8
O=C(NCc1ccccc1)c1ccc(-c2ccc(F)cc2)o1 | 3.6
COc1ccc(-c2noc(-c3ccc(Br)o3)n2)cc1OC | 29
COc1ccc(-c2nc(-c3ccc(Br)o3)no2)cc1OC | -40.2
Cc1ccc(CNC(=O)c2ccc(C#CC(C)(C)O)s2)cc1 | 20.2
O=C(CNS(=O)(=O)/C=C/c1ccccc1)OCC(=O)N1CCC(Cc2ccccc2)CC1 | -18.3
c1ccc(-n2ncc3c2ncn2nnnc32)cc1 | -8.9
Cc1nc2c3cnn(-c4ccccc4)c3ncn2n1 | 41.1
CC(C)C1N=C2c3ccccc3N=C(SCC#N)N2C1=O (centres undefined) | -3.7
CC(C)C1N=C2c3ccccc3N=C(SCC(=O)NCCc3ccc(S(N)(=O)=O)cc3)N2C1=O (centres undefined) | -3.1
COc1ccc(-n2nnnc2SCC(N)=O)cc1 | 20.8

Compound | inhibition [%]
COc1ccc(-n2nnnc2SCC(=O)c2cccc(OC)c2)cc1 | 8.8
CCOC(=O)CNC(=O)CSc1nnc(-c2ccccc2OC)n1CC | -10.2
C=CCn1c(SCC(=O)Nc2ccc3c(c2)OCO3)nnc1-c1ccccc1OC | -54.3
CCn1c(SCC(=O)C(C)(C)C)nnc1-c1ccccc1OC | 5.6
CCn1c(CSc2nc3ccccc3s2)nnc1SCC(=O)c1ccc(Cl)cc1 | -26.1
CCn1c(CSc2nc3ccccc3s2)nnc1SCC(=O)c1ccc(O)cc1O | -26.1
C=CCn1c(SCC(=O)c2ccc(OC)cc2)nnc1-c1cc2cccc(OC)c2o1 | 21.9
COc1ccc(CNc2n[nH]c(NCc3ccc(OC)c(OC)c3)n2)cc1OC | -86.4
O=C(CC1(O)C(=O)Nc2ccccc21)c1cccnc1 (centres undefined) | 26.9
COc1cc2c(cc1NC(=O)CSc1nnnn1-c1ccccc1)oc1ccccc12 | 21.8
CCc1ccc(C(=O)COC(=O)C(Cc2ccccc2)NC(=O)c2ccc(Cl)cc2)cc1 (centres undefined) | -8.9
CCc1ccc2nc3c(c(C(=O)O)c2c1)CCC3 | 7.8
Cc1ccc(S(=O)(=O)N2CCC(=O)N2)cc1 | -17.1
CCCc1nc(NCc2ccccn2)c2nnn(Cc3ccccc3F)c2n1 | -1.1
COc1ccc(NC(=O)Cc2cccs2)c(OC)c1 | 9.5
O=C(Cc1n[nH]c(=O)[nH]c1=O)N/N=C/c1ccccc1 | -5.4
CCn1c(SCC(=O)O)nnc1-c1ccccc1 | -9.1
CCn1c(SCC(=O)c2ccc(O)c(O)c2)nnc1-c1ccc(C)cc1 | -7.9
Cc1ccccc1CSc1nccn1-c1ccccc1 | 19
COc1ccc(C2=Nn3c(nnc3-c3ccco3)SC2)cc1OC | 14.5
COc1ccc(-c2nnc3n2N=C(c2cccc(Br)c2)CS3)cc1OC | 7.3
COc1cccc(C2=Nn3c(nnc3-c3ccccc3O)SC2)c1 | -37.4
COc1ccc(C2=Nn3c(nnc3-c3ccco3)SC2)cc1 | -72.6
CCOC(=O)CC1C(=O)NCCN1C(=O)c1cccc(C(F)(F)F)c1 (centres undefined) | 4.8
COc1ccc(S(=O)(=O)NCC(=O)N(CC(=O)NCC2CCCO2)c2cc(C)ccc2C)cc1 (centres undefined) | -64.9

Compound | inhibition [%]
Cc1cc2nc(C3CCN(Cc4nnnn4Cc4ccccc4)CC3)[nH]c2cc1C | -140
Cc1ccc(Cn2nnnc2CN2CCC(c3nc4ccc(Cl)cc4[nH]3)CC2)cc1 | -87.9
COCCCNC(=O)CCn1c(=O)c2ccccc2n(CC(=O)Nc2cc(Cl)ccc2C)c1=O | 7.1
Cc1c(O)ccc(C(=O)COc2ccccc2F)c1O | 8.2
C=CCNc1ncnc2ccccc12 | 7.5
Cc1ccc(N2Cc3ccccc3OC(C)C2=O)cc1 (centres undefined) | -23.8
Cc1cn2c(-c3cccnc3)nnc2s1 | 3.7
CCCn1c(=O)[nH]c(=O)c2c1nc(-c1ccc(OC(F)F)cc1)n2CCN1CCOCC1 | 12.5
CCCc1[nH]nc2c1C(c1cc(OC)cc(OC)c1)C(C#N)=C(N)O2 (centres undefined) | -45.4
COCc1[nH]nc2c1C(c1ccc(OC)cc1)C(C#N)=C(N)O2 (centres undefined) | 6.1
COCc1[nH]nc2c1C(c1ccc(OC)c(OC)c1)C(C#N)=C(N)O2 (centres undefined) | -0.8
CCCc1[nH]nc2c1C(c1cccc(OC)c1)C(C#N)=C(N)O2 (centres undefined) | -46.3
CC(=O)N(C)c1ccc(NC(=O)/C=C/c2ccccc2Cl)cc1 | 0.9
CCC1=C(OC(=O)c2ccccc2)C(C)(C)C(c2ccccc2)OC1=O (centres undefined) | 22.6
CC1=C(C(N)=O)C(c2ccncc2)n2nc(-c3ccccc3Cl)nc2N1 (centres undefined) | 8.9
CCOC(=O)c1ccc(CNC(=O)Cn2nnc(-c3ccc(C)cc3)n2)o1 | 1.5
COC(=O)c1ccc(C)c(NC(=O)Cn2cnc3ccccc3c2=O)c1 | 5.9
CCN=c1scc(-c2ccco2)n1/N=C/c1ccc(O)cc1 | -11.5
CCN=c1scc(-c2ccco2)n1/N=C/c1ccc(OC)c(O)c1 | -2.2
CCc1ccc(CN2CCN(S(=O)(=O)Cc3ccccc3)CC2)cc1 | 11.5
CC(=O)Nc1ccc(-c2cc3ccccc3o2)cc1 | 0.5
Cc1ccccc1C(=O)c1cccn1CC(=O)NCC1CCCO1 (centres undefined) | -11.1
COc1cccc(/C=C2\N=C3CCCCCN3C2=O)c1 | 2.1
COc1ccc(/C=C2\N=C3CCCCCN3C2=O)cc1OC | -6.1
